The source of these data is PubChem BioAssay (NCI).

Compounds without any hit were thinned out: in the full panel of roughly 83,000, 20% have a hit.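 For each line, cells grew in 96-well plates with the test compound present at a single concentration for 48 hours.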 A number with no mark means an inactive call. The source made the active and inactive calls. How the source made its calls: active means growth percent below 10; inactive means the rest.

Some test systems named below: DU-145 prostate; K-562 leukemia; MALME-3M melanoma; MDA-MB-231 breast; RXF 393 renal; SF-268 CNS; SF-295 CNS; SF-539 CNS; UACC-257 melanoma; M14 melanoma.
Common to all, as to experiment: NCI-60 one-dose screen, 48 h (100 = growth as untreated, 0 = no growth, -100 = all killed)
Conditions in all cases: 10 µM unless noted

As to `COc1ccc(NC(=S)N/N=C/c2ccccc2SSCCC(=O)OC[C@H]2O[C@H](O)[C@H](O)[C@@H](O)[C@@H]2O)cc1`, the growth was 83.9% in the test on DU-145 prostate; 51.6% in the test with K-562 leukemia; 72.7% in the test on MALME-3M melanoma; 71.1% in the test on MDA-MB-231 breast; 104% with RXF 393 renal; 61.1% in the test with SF-268 CNS. Also, the growth is 59.1% with SF-295 CNS, 91.7% in the test on SF-539 CNS, 98.4% in the test with UACC-257 melanoma and 47.8% in the test on M14 melanoma.

For `COc1cc2c(cc1-c1c(C)noc1C)ncc1nc(C3CCC(F)(F)CC3)n([C@@H](C)COC(F)F)c12`, the growth with DU-145 prostate was 66.9%; in the test with K-562 leukemia it was 25%; in the test on MALME-3M melanoma it was 76.1%; in the test on MDA-MB-231 breast, 41.6%; in the test with RXF 393 renal, 54.7%; with SF-268 CNS it was 67.8%. Besides, the growth in the test with SF-295 CNS was 47.7%; in the test with SF-539 CNS it was 30.8%; with UACC-257 melanoma it was 35.9%; in the test with M14 melanoma, 41.4%.

As for `Cc1cccc(C)c1NC(=O)CSC(=S)N1CCCCC1`, the growth in the test with DU-145 prostate was 108%; with K-562 leukemia, 87.5%; with MALME-3M melanoma, 88.4%; in the test on MDA-MB-231 breast, 119%; with RXF 393 renal, 111%; with SF-268 CNS, 96%. In addition, the growth in the test on SF-295 CNS is 101%; in the test on SF-539 CNS it was 99.5%; in the test with UACC-257 melanoma, 102%; in the test with M14 melanoma it was 102%.

Turning to `C=C1C(=O)O[C@H]2[C@H]1CC/C(COC(=O)NCc1cc3ccccc3[nH]1)=C\CC[C@@]1(C)O[C@@H]21`, the growth was 1.16% (active) in the test on DU-145 prostate; -5.26% (active) in the test on K-562 leukemia; -59.4% (active) in the test on MALME-3M melanoma; -42.5% (active) in the test with MDA-MB-231 breast; -86.2% (active) with RXF 393 renal; 59.3% in the test with SF-268 CNS. The growth with SF-295 CNS was 90.1%; in the test on SF-539 CNS, -46.2% (active); with UACC-257 melanoma it was 46.2%; with M14 melanoma it was -27.9% (active).

For the compound `CCOc1ccc(NC(=O)c2ccoc2COc2ccccc2)cc1`, the growth is 106% with DU-145 prostate; 88.8% in the test on K-562 leukemia; 100% in the test on MALME-3M melanoma; 98.7% in the test on MDA-MB-231 breast; 106% in the test on RXF 393 renal; 97.8% with SF-268 CNS. In addition, the growth was 101% in the test with SF-295 CNS, 98.5% with SF-539 CNS, 106% in the test with UACC-257 melanoma and 104% in the test with M14 melanoma.

On to `CCCCCC1CCCCN1C(=O)OCC` (stereo not given), for which the growth is 105% in the test on DU-145 prostate; 94.9% in the test with K-562 leukemia; 90.9% in the test with MALME-3M melanoma; 103% in the test on MDA-MB-231 breast; 170% with RXF 393 renal; 99.7% in the test on SF-268 CNS. Besides, the growth in the test with SF-295 CNS was 123%; with SF-539 CNS, 107%; with UACC-257 melanoma it was 106%; in the test with M14 melanoma, 97.4%.

For `CC[C@H](CC[C@@H](C)[C@H]1CC[C@H]2[C@@H]3/C(=C/c4cccnc4)C(=O)C4=CC(=O)CC[C@]4(C)[C@H]3CC[C@]12C)C(C)C`, the growth in the test with DU-145 prostate is 103%; with K-562 leukemia it was 76.4%; with MALME-3M melanoma it was 97.6%; in the test with MDA-MB-231 breast, 95.2%; in the test on RXF 393 renal it was 91.2%; in the test with SF-268 CNS, 103%. Moreover, the growth in the test on SF-295 CNS was 86.5%; in the test with SF-539 CNS it was 105%; with UACC-257 melanoma, 87.8%; with M14 melanoma it was 88%.

As for `C[Si](C)(C)Cc1ccccc1`, the growth in the test on DU-145 prostate is 125%; with K-562 leukemia, 126%; in the test with MALME-3M melanoma, 115%; in the test with MDA-MB-231 breast, 115%; in the test on RXF 393 renal, 132%; with SF-268 CNS, 122%. Also, the growth in the test on SF-295 CNS is 103%; with SF-539 CNS, 107%; in the test on UACC-257 melanoma it was 112%; in the test on M14 melanoma it was 104%.

In the case of `CC1(C)C(=O)/C(=C\c2ccccn2)C[C@]2(C)[C@H]3CC[C@@H]4[C@@H](C(=O)/C=C/c5ccccn5)CC[C@@]4(C)[C@]3(C)CC[C@@H]12`, the growth in the test with DU-145 prostate was -77.1% (active); in the test with K-562 leukemia, 0.811% (active); in the test on MALME-3M melanoma, -35.8% (active); in the test with MDA-MB-231 breast, -60% (active); in the test on RXF 393 renal it was -90.7% (active); in the test with SF-268 CNS it was 9.75% (active). The growth in the test with SF-295 CNS is -77.9% (active); with SF-539 CNS, -43.5% (active); in the test on UACC-257 melanoma it was 7.39% (active); with M14 melanoma, 3.45% (active).

`Cn1nc(-c2ccccc2)c2c(-c3ccccc3)onc2c1=O`: the growth was 34.6% in the test on DU-145 prostate; 13% in the test on K-562 leukemia; 62.9% with MALME-3M melanoma; 52% in the test on MDA-MB-231 breast; 23.8% in the test with RXF 393 renal; 47% in the test on SF-268 CNS. The growth with SF-295 CNS is 27.3%; in the test on SF-539 CNS it was 2.75% (active); in the test with UACC-257 melanoma it was 49.2%; in the test with M14 melanoma, 42.3%.

Turning to `NC1=NN=C2N(N)C(=O)c3cnn(-c4ccccc4)c3N2c2nc(-c3ccccc3)cc(-c3ccccc3)c21`, the growth in the test on DU-145 prostate is 108%; with K-562 leukemia it was 92.9%; in the test with MALME-3M melanoma it was 120%; in the test on MDA-MB-231 breast it was 89.4%; with RXF 393 renal, 138%; in the test on SF-268 CNS, 105%. The growth is 94.6% in the test on SF-295 CNS, 103% in the test on SF-539 CNS, 108% in the test on UACC-257 melanoma and 99.2% with M14 melanoma.

For the compound `CCCCC[C@H]1CC=C2C(=O)C=C[C@@H]2CC=CCCCC(=O)O[C@@H](CCCCC)CC=C2C(=O)C=C[C@@H]2CC=CCCCC(=O)O[C@@H](CCCCC)CC=C2C(=O)C=C[C@@H]2CC=CCCCC(=O)O1`, the growth in the test with DU-145 prostate is 10.6% [8.75 µM]; with K-562 leukemia, 5.31% [8.75 µM] (active); in the test with MALME-3M melanoma, -14.3% [8.75 µM] (active); with MDA-MB-231 breast it was -37.2% [8.75 µM] (active); in the test on RXF 393 renal, -65.4% [8.75 µM] (active); in the test on SF-268 CNS, 14.4% [8.75 µM]. Moreover, the growth with SF-295 CNS is 2.07% [8.75 µM] (active); in the test on SF-539 CNS it was -8.63% [8.75 µM] (active); in the test on UACC-257 melanoma, -3.87% [8.75 µM] (active); in the test with M14 melanoma, -26.3% [8.75 µM] (active).

Turning to `Cc1cc2nc3c4cc(N)ccc4n(CCN(C)C)c3nc2cc1C`, the growth in the test on DU-145 prostate is 12.6%; in the test on K-562 leukemia, 5.75% (active); with MALME-3M melanoma it was -16.6% (active); with MDA-MB-231 breast, 7.84% (active); in the test with RXF 393 renal it was 15.3%; in the test on SF-268 CNS it was 29.7%. Also, the growth in the test with SF-295 CNS is 1.26% (active); in the test with SF-539 CNS, 10.5%; in the test with UACC-257 melanoma, 11.9%; in the test with M14 melanoma, 7.08% (active).
